# The sample as a whole holds a higher share of the strongest signals than the screen did.
# B1: PX15642A-pgi-501-20-501 (Parabacteroides gingivalis) (protein)
# chain: CELDRDPEGKDFQQPYTSFVQTKQNRDGLYALLRNTENPRMHFYQELQSDMYCTTITDGNSLAPFVNWDLGILNDHGRADEDEVSGIAGYYFVYNRLNQQANAFVNNTEAALQNQVYKNSTEIANAKSFLAEGKVLQALAIWRLMDRFSFHESVTEVNSGAKDLGVILLKEYNPGYIGPRATKAQCYDYILSRLSEAIEVLPENRESVLYVSRDYAYALRARIYLALGEYGKAAADAKMVVDKYPLIGAADASEFENIYRSDANNPEIIFRGFASATLGSFTATTLNGAAPAGKDIKYNPSAVPFQWVVDLYENEDFRKSVYIAKVVKKDKGYLVNKFLEDKAYRDVQDKPNLKVGARYFSVAEVYLILVESALQTGDTPTAEKYLKALSKARGAEVSVVNMEALQAERTRELIGEGSRLRDMVRWSIPNNHDAFETQPGLEGFANTTPLKAQAPVGFYAYTWEFPQRDRQTNPQLIKNWPI
# What was measured:
# Test in all cases: glycan array binding signal (z-score within array); higher = stronger binding
# Settings in all cases: glycan notation: IUPAC condensed, linker removed
# Gal(b1-4)GlcNAc6P = biological target: Gal(b1-4)GlcNAc6P
# Summary of the method: (§1)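 Arrays were curated from the Consortium for Functional Glycomics database, 3228 in total, and kept only where the protein sequence was available. Binding is expressed as a within-array Z-score. This score was averaged across arrays of the same protein sequence at different concentrations or buffers and across linkers, and negative values can be read as non-binding.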
# [1] = biological target: GalNAc(b1-4)GlcNAc(b1-2)Man(a1-3)[GalNAc(b1-4)GlcNAc(b1-2)Man(a1-6)]Man(b1-4)GlcNAc(b1-4)GlcNAc
# Summary of the method: as §1
# [2] = biological target: GalNAc(b1-4)GlcNAc(b1-3)GalNAc(b1-4)GlcNAc
# Summary of the method: as §1
# Glc(a1-6)Glc(a1-6)Glc = biological target: Glc(a1-6)Glc(a1-6)Glc
# Summary of the method: as §1
# [3] = biological target: GlcNAc(b1-2)Man(a1-3)[GlcNAc(b1-2)Man(a1-6)]Man(b1-4)GlcNAc(b1-4)[Fuc(a1-6)]GlcNAc
# Summary of the method: as §1
# [4] = biological target: GlcNAc(b1-2)[GlcNAc(b1-6)]Man(a1-6)[GlcNAc(b1-4)][GlcNAc(b1-2)Man(a1-3)]Man(b1-4)GlcNAc(b1-4)GlcNAc
# Summary of the method: as §1
# [5] = biological target: GlcNAc(b1-3)Gal(b1-4)GlcNAc(b1-3)Gal(b1-4)GlcNAc(b1-2)Man(a1-3)[GlcNAc(b1-3)Gal(b1-4)GlcNAc(b1-3)Gal(b1-4)GlcNAc(b1-2)Man(a1-6)]Man(b1-4)GlcNAc(b1-4)GlcNAc
# Summary of the method: as §1
# [6] = biological target: GlcNAc(b1-3)Gal(b1-4)GlcNAc(b1-3)[GlcNAc(b1-3)Gal(b1-4)GlcNAc(b1-3)]GalNAc
# Summary of the method: as §1
# [7] = biological target: GlcNAc(b1-4)GlcNAc(b1-4)GlcNAc(b1-4)GlcNAc(b1-4)GlcNAc
# Summary of the method: as §1
# [8] = biological target: Man(a1-3)[Man(a1-6)]Man(a1-6)[Man(a1-2)Man(a1-3)]Man(b1-4)GlcNAc(b1-4)GlcNAc
# Summary of the method: as §1
# Man(b1-4)GlcNAc = biological target: Man(b1-4)GlcNAc
# Summary of the method: as §1
# [9] = biological target: Neu5Ac(a2-3)Gal(b1-3)[Neu5Ac(a2-6)]GlcNAc(b1-3)[Fuc(a1-3)[Gal(b1-4)]GlcNAc(b1-6)]Gal(b1-4)Glc
# Summary of the method: as §1
# [10] = biological target: Neu5Ac(a2-3)Gal(b1-4)GlcNAc(b1-3)Gal(b1-4)GlcNAc(b1-2)Man(a1-3)[Neu5Ac(a2-3)Gal(b1-4)GlcNAc(b1-3)Gal(b1-4)GlcNAc(b1-2)Man(a1-6)]Man(b1-4)GlcNAc(b1-4)GlcNAc
# Summary of the method: as §1
# [11] = biological target: Neu5Ac(a2-3)Gal(b1-4)GlcNAc(b1-3)Gal(b1-4)GlcNAc(b1-3)GalNAc
# Summary of the method: as §1
# [12] = biological target: Neu5Ac(a2-3)Gal(b1-4)GlcNAc6S
# Summary of the method: as §1
# [13] = biological target: Neu5Ac(a2-3)Gal(b1-4)[Fuc(a1-3)]GlcNAc(b1-3)GalNAc
# Summary of the method: as §1
# [14] = biological target: Neu5Ac(a2-3)Gal6S(b1-4)[Fuc(a1-3)]GlcNAc
# Summary of the method: as §1
# [15] = biological target: Neu5Ac(a2-3)[GalNAc(b1-4)]Gal(b1-4)GlcNAc(b1-3)GalNAc
# Summary of the method: as §1
# [16] = biological target: Neu5Ac(a2-6)Gal(b1-4)GlcNAc
# Summary of the method: as §1
# [17] = biological target: Neu5Ac(a2-6)Gal(b1-4)GlcNAc(b1-3)Gal(b1-4)GlcNAc(b1-3)Gal(b1-4)GlcNAc(b1-2)Man(a1-3)[Neu5Ac(a2-6)Gal(b1-4)GlcNAc(b1-3)Gal(b1-4)GlcNAc(b1-3)Gal(b1-4)GlcNAc(b1-2)Man(a1-6)]GalNAc
# Summary of the method: as §1
# [18] = biological target: Neu5Ac(a2-6)GalNAc(b1-4)GlcNAc6S
# Summary of the method: as §1
# [19] = biological target: Neu5Ac(a2-8)Neu5Ac(a2-3)[GalNAc(b1-4)]Gal(b1-4)Glc
# Summary of the method: as §1
# [20] = biological target: Neu5Ac(a2-8)Neu5Ac(a2-8)Neu5Ac(a2-3)[Gal(b1-3)GalNAc(b1-4)]Gal(b1-4)Glc
# Summary of the method: as §1
# [21] = biological target: Neu5Ac(a2-8)Neu5Ac(a2-8)Neu5Ac(a2-3)[GalNAc(b1-4)]Gal(b1-4)Glc
# Summary of the method: as §1
# [22] = biological target: Neu5Ac(a2-8)Neu5Gc(a2-3)Gal(b1-4)GlcNAc
# Summary of the method: as §1
# [23] = biological target: Neu5Gc(a2-3)Gal(b1-4)GlcNAc(b1-3)Gal(b1-4)GlcNAc(b1-2)Man(a1-3)[Neu5Gc(a2-3)Gal(b1-4)GlcNAc(b1-3)Gal(b1-4)GlcNAc(b1-2)Man(a1-6)]Man(b1-4)GlcNAc(b1-4)GlcNAc
# Summary of the method: as §1
# [24] = biological target: Neu5Gc(a2-3)Gal(b1-4)[Fuc(a1-3)]GlcNAc
# Summary of the method: as §1
# [25] = biological target: Neu5Gc(a2-8)Neu5Gc(a2-6)Gal(b1-4)GlcNAc
# Summary of the method: as §1
binder,measurement,setting,value
B1,glycan array binding signal (z-score),Gal(b1-4)GlcNAc6P,-0.285
same,glycan array binding signal (z-score),[1],1.15
same,glycan array binding signal (z-score),[2],5.6
same,glycan array binding signal (z-score),Glc(a1-6)Glc(a1-6)Glc,1.35
same,glycan array binding signal (z-score),[3],0.116
same,glycan array binding signal (z-score),[4],-0.076
same,glycan array binding signal (z-score),[5],2.32
same,glycan array binding signal (z-score),[6],0.014
same,glycan array binding signal (z-score),[7],0
same,glycan array binding signal (z-score),[8],0.018
same,glycan array binding signal (z-score),Man(b1-4)GlcNAc,0.033
same,glycan array binding signal (z-score),[9],-0.808
same,glycan array binding signal (z-score),[10],0.992
same,glycan array binding signal (z-score),[11],-0.213
same,glycan array binding signal (z-score),[12],-0.486
same,glycan array binding signal (z-score),[13],3.38
same,glycan array binding signal (z-score),[14],-1.24
same,glycan array binding signal (z-score),[15],-1.14
same,glycan array binding signal (z-score),[16],-0.264
same,glycan array binding signal (z-score),[17],2.23
same,glycan array binding signal (z-score),[18],0.286
same,glycan array binding signal (z-score),[19],-0.038
same,glycan array binding signal (z-score),[20],1.75
same,glycan array binding signal (z-score),[21],0.122
same,glycan array binding signal (z-score),[22],15.5
same,glycan array binding signal (z-score),[23],0.077
same,glycan array binding signal (z-score),[24],-0.476
same,glycan array binding signal (z-score),[25],-0.753

# — the supplement of paper PMC8728848
